# Most compounds without a hit are left out; they make up all but 3.1% or so of the library.
# DNA Pol III inh – blocks replication by bacterial DNA polymerase III holoenzyme. Potency, µM (top dose mostly 57.1 µM). reconstituted DNA polymerase III holoenzyme replication, biochemical. AID 603. actives 0.25% (n = 71,000)
#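 Reconstituted *E. coli* holoenzyme (0.35 nM Pol III, 1 nM beta, 154 nM SSB, 2 nM primase) was preincubated with compound for 15 min at RT. Synthesis on 1.4 nM ssM13Gori ran 35 min, then was stopped with PicoGreen/EDTA and read as dsDNA fluorescence.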
# TsaE inh – displaces an ADP probe from E. coli YjeE (TsaE); P0AF67; purified YjeE enzyme, qHTS inhibition assay; Potency, µM; actives 0.05% (n = 71,000)
#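 Fluorescence polarization of a BODIPY Texas Red–ADP probe (2 uM) bound to purified YjeE (10 uM) was read after 15 min room-temperature incubation with compounds. Loss of polarization marks inhibitors; ADP serves as titrated control.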
# BRCT inh green – blocks human BRCA1 BRCT binding to phosphopeptide, green readout | P38398 | BRCA1 BRCT-phosphopeptide binding, green fluorescence polarization | Potency, µM (series often up to 76.9 µM), actives largely listed as inhibitors | actives 0.05% (n = 75,000) | AID 875
#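 Compounds were incubated for 12 min at room temperature with a complex of 100 nM fluorescein-tagged pBACH1 decapeptide and 250 nM His-tagged BRCT protein. Buffer was phosphate pH 7.3 with EDTA, DTT and Tween 20. Disruption of binding lowers the polarization signal.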
# BRCT inh red – disrupts BRCA1 BRCT binding to phosphoprotein, red fluorophore readout; actives 0.03% (n = 75,000); BRCT-phosphopeptide binding, red fluorescence polarization; Potency, µM (series often up to 76.9 µM), hits mostly inhibitors; P38398
#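 Rhodamine-labelled pBACH1 10-mer (100 nM) bound to BRCT domain (100 nM) at pH 7.3; compounds incubated 12 min room temperature, polarization read. Free peptide defines full inhibition; unlabelled decapeptide titrated as control.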
# 15-hLO inh – blocks human 15-lipoxygenase activity; P16050; purified 15hLO-1, xylenol orange hydroperoxide absorbance; Potency, µM (doses to about 57.1 µM), hits mostly inhibitors; actives 1.4% (n = 74,000); AID 887; note: nearly all actives have a fitted effect of over 55% in size
#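 Hydroperoxide formed from arachidonic acid (50 uM) by purified human 15hLO-1 (40 nM) oxidizes ferrous iron, and the ferric-xylenol orange complex is read at 573 versus 405 nm. Compounds were preincubated 15 min; reaction ran 6 min at room temperature.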
# Tau filament bind – tau filament binding; recombinant tau filaments, thioflavin S fluorescence, 15 h; filaments grown with octadecylsulfate alongside compound; Potency, µM (doses to about 57.1 µM); actives 2% (n = 71,000); AID 596;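 note: actives lower thioflavin S fluorescence by blocking filaments or displacing dye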
# Target sequence (P10636 whole entry, looked up): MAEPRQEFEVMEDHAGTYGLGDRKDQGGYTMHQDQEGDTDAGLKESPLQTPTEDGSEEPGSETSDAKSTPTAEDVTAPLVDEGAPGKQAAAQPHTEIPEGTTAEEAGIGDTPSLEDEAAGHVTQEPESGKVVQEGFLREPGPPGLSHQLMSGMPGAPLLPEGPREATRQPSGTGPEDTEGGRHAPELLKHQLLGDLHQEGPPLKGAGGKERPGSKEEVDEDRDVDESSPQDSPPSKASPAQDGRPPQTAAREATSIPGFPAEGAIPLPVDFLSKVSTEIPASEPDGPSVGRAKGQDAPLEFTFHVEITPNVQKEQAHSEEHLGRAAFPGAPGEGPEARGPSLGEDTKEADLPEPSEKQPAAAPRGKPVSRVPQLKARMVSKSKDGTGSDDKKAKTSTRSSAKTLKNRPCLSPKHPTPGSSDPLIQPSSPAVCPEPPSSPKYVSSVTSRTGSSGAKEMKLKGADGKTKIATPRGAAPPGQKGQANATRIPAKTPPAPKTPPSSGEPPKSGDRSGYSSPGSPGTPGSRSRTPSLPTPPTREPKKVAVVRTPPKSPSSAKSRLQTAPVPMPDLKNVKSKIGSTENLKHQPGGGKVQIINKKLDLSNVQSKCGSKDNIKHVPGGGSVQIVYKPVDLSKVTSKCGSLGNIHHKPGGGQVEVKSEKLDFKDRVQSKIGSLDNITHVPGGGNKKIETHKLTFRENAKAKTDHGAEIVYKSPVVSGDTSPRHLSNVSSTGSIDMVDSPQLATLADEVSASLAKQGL
#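 His-tagged recombinant human tau (exons 2, 3, 10; 1 uM final) fibrillized with 30 uM sodium octadecylsulfate, 15 h at 37 C, in pH 7.4 HEPES buffer with 10 uM thioflavine S and 5 mM DTT. Reduced ThS fluorescence (450/510 nm) marks activity.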
# Numbers stand for hits; – = inactive; ? = inconclusive; · = not tested or not shown; [ ] = dose if it differs, or a comment. Calls come from the whole dose curve; as a rule, active = well fitted curve in the direction sought with a large enough effect; inconclusive = small, poorly fitted or top-dose-only effect, or another doubt; inactive = no such curve, though single readings can be large; an effect the other way counts as inactive or inconclusive.
SMILES,DNA Pol III inh,TsaE inh,BRCT inh green,BRCT inh red,15-hLO inh,Tau filament bind
CCOC(=O)C1CCCN(c2ccc(NC(=O)c3snc4c(=O)[nH]cnc34)cc2)C1 (stereo not drawn),–,–,–,–,–,16µM
CCn1cc(C(=O)O)c(=O)c2ccc(Cc3ccccc3)nc21,–,–,·,·,·,–
CCOc1ccc(NS(=O)(=O)c2ccc3[nH]cc(C(=O)NC(C)CC)c(=O)c3c2)cc1 (stereo not drawn),–,–,–,–,25µM,–
COc1ccc(CNc2ccnc(-c3c(C)noc3C)n2)c(OC)c1,–,–,–,–,25µM,–
O=C(Cc1ccccc1)Nc1cccc(N2CCCC2)c1,–,–,–,–,–,25µM
CC(=O)OC/C=C(\C)CC/C=C(\C)CC/C=C(\C)CC/C=C(\C)CC/C=C(\C)CC/C=C(\C)CC/C=C(\C)CC/C=C(\C)CCC=C(C)C,·,·,–,–,–,·
CC(C)(C)N=C1NC(=NC(C)(C)C)c2ccccc21,–,–,–,–,–,2.5µM
c1ccc(OCc2nnc3sc(-c4cccs4)nn23)cc1,–,–,–,–,?,–
Nc1c(C(=O)c2ccc(F)cc2)oc2ccccc12,–,–,–,–,–,?
O=C(Cc1cccs1)NC1C(=O)N2C(C(=O)[O-])=C(C[n+]3ccccc3)CSC12 (stereo not drawn),·,·,–[3.08 µM],–,?,·
N#Cc1cc2c(nc1SCc1nc3ccccc3[nH]1)CCC2,–,–,–,–,16µM,32µM
C=CCSC1=NC(N)=C(C#N)C2(CCCCC2)C1C(N)=O (stereo not drawn),–,–,–,–,–,–
Nc1ccc(O)cc1,–,?,–,–,?,16µM
COc1ccc(CCNC(=O)C2CCC(CNc3c(N4CCCC4)c(=O)c3=O)CC2)cc1OC (stereo not drawn),·,·,–,–,–,·
COc1ccc(NC(=O)N2CC[C@@]3(CCCN(C(=O)c4cnccn4)C3)C2)cc1,–,–,–,–,–,–
O=C(c1ccncc1)N1CCC2(CC1)CCN(c1ccc(-c3ccccc3)cc1)CC2,–,–,–,–,–,–
CCN(CCCNC(=O)C1CCN(S(=O)(=O)c2cccc3nonc23)CC1)Cc1ccccc1,–,–,–,–,–,20µM
Cn1cc(-c2nc3cnc(N4CCNCC4)nc3n(C3CC3)c2=O)c2ccccc21,–,–,–,–,–,–
CC(=O)N1CCC2(CC1)CCN(c1ccc(-c3ccccc3)cc1)CC2,–,–,–,–,–,13µM
O=S(=O)(O)c1ccc(-c2nnc(-c3ccccn3)nc2-c2ccc(S(=O)(=O)O)o2)o1,–[11.4 µM],–,–[15.4 µM],–[15.4 µM],–[11.4 µM],–[11.4 µM]
CCOC(=O)CNc1ccc2c(c1)OCO2,–,–,–,–,2µM,–
O=C1c2ccccc2-c2nc3ncnn3c(-c3ccccc3Cl)c21,–,–,–,–,–,13µM
COc1ccc(OC)c(S(=O)(=O)Nc2ccc(O)c(Sc3ncn[nH]3)c2)c1,–,–,–,–,13µM,–
CCOC(=O)c1c(N)sc(C(=O)Nc2ccc3c(c2)OCO3)c1C,–,–,–,–,–,–
COc1ccc([C@@H]2CC(=O)c3c(O)cc(O[C@H]4O[C@@H](CO[C@H]5O[C@@H](C)[C@@H](O)[C@@H](O)[C@@H]5O)[C@@H](O)[C@@H](O)[C@@H]4O)cc3O2)cc1O,–,–,–,–,–,–
SMILES,DNA Pol III inh,TsaE inh,BRCT inh green,BRCT inh red,15-hLO inh,Tau filament bind
CCOc1ccccc1O[C@@H](c1ccccc1)[C@@H]1CNCCO1,–,–,–,–,–,32µM
N#Cc1c(N)oc(-c2ccc3c(c2)OCO3)c1-c1ccc2c(c1)OCO2,–,–,–,–,25µM,–
O=C1c2ccccc2-c2nccnc21,–,–,–,–,–,–
CC(=NC1CCCCC1)C1=C(O)c2ccccc2C1=O,–,–,–,–,–,16µM
CC(=O)OCC(=O)[C@@]12OC(C)(C)O[C@@H]1C[C@H]1[C@H]3C[C@H](F)C4=CC(=O)C=C[C@@]4(C)[C@]3(F)[C@H](O)C[C@@]12C,–,–,–,–,–,–
C=CCSc1nc2c(cc1C#N)CCC2,–,–,–,–,–,–
NC1=CC(=O)c2cccc3cccc1c23,–,–,–,–,5µM,–
Cc1nc(NCc2ccccc2)c2nc(-c3ccccc3)n(CCN3CCOCC3)c2n1,–,–,–,–,20µM,–
Fc1ccc(Nc2ccnc(-c3ccc4c(c3)OCO4)n2)cc1,–,–,–,–,?,–
CCOC(=O)c1snc2c(=O)[nH]cnc12,–,–,–,–,–,–
CCOC(=O)c1c(-c2ccc(C)o2)csc1N,–[11.4 µM],–,–,–,1.6µM,–[11.4 µM]
CCN(CC)c1ccc(NC(=O)Nc2ccc(C(C)=O)cc2)cc1,–,–,–,–,–,?
COc1ccc(OC)c(S(=O)(=O)Nc2ccc(O)c3ccccc23)c1,–,–,–,–,25µM,25µM
Cc1ccc2c(c1)c1cccc3c1n2CCN3CCC(N)=O,–,–,–,–,13µM,5µM
N#Cc1cc2c(nc1SCc1cccnc1)CCC2,–,–,–,–,–,–
COc1cccc2c1C(=O)c1c(O)c3c(c(O)c1C2=O)C[C@@](O)(C(=O)CO)C[C@@H]3O[C@H]1C[C@H](N)[C@H](O)[C@H](C)O1,·,·,–,10µM,–,·
Cc1noc(C)c1C(=O)Nc1c(F)cc(F)cc1Br,–,–,–,–,–,–
COc1nccc(Nc2ccccc2)c1C#N,–,–,–,–,–,–
O=C(CCCc1ccc(-c2ccccc2F)cc1)Nc1ccc(O)cc1,·,·,–,–,–,·
c1ccc2c(c1)CCN(c1nc3cc4c(cc3s1)OCCO4)C2,–,–,–,–,4µM,–
COc1cccc(Nc2ncc3nc(C)c(=O)n(CCC#N)c3n2)c1,–,–,–,–,–,25µM
Fc1ccc(Nc2ccnc(-c3ccoc3)n2)cc1,–,–,–,–,?,13µM
O=C(CN1CCOc2ccccc21)NC1CCN(Cc2ccccc2)CC1,–,–,–,–,–,13µM
c1ccc2c(c1)C(=NCC1CCCO1)NC2=NCC1CCCO1 (stereo not drawn),–,–,–,–,–,–
Cn1c(=O)c2c(nc(NC(Cc3ccccc3)C(=O)O)n2Cc2ccccc2)n(C)c1=O (stereo not drawn),–,–,–,–,25µM,–
NC(=O)c1cc(N)ccc1N1CCCC1,–,–,–,–,?,16µM
N[C@H]1CCN(O)C1=O,–,–,–,–,–,?
CCOc1ccc2c(ccc(/C=C\c3cc(C)c4cccnc4c3O)[n+]2C)c1,3.2µM,–,–[15.4 µM],–[15.4 µM],–[11.4 µM],0.63µM
COc1cccc(NC(=O)CNC(C)CCC(C)C)c1 (stereo not drawn),–,–,–,–,–,20µM

# High-throughput results from PubChem.
